From PubChem BioAssay AID1986 (Sanford-Burnham Center for Chemical Genomics, 2009)
In all, about 290,000 compounds went through this assay and about 890 (0.31%) were called active. No stated cut-off is given here; in the data, active means inhibition mostly above about 52% (no sharp cut-off); inactive means mostly below about 76%. The list comes from a sample in which actives are over-represented; it also holds similar structures and randomly drawn compounds.

Assay: inhibitors of HIV fusion peptide binding, primary screen, biochemical, uHTS, fluorescence dequenching (AID 1986)
Conditions: cell-free peptide binding, 30 min, stronger effect = higher value
[1] = measured here: repeat confirmation average inhibition, at 18.6 µM

Compound	inhibition (at 20 µM)	inhibition [1] [%]
Cc1ccc(C)c(N(C(=O)c2csnn2)C(C(=O)NC2CCCCC2)c2ccncc2)c1 (stereo not given)	-2.4% (inactive)	–
O=C(NC(NC(=O)c1ccccc1)c1cccc([N+](=O)[O-])c1)c1ccccc1	4.1% (inactive)	–
COc1cc(/C=C2/C(=N)N3N=C(C)SC3=NC2=O)ccc1OS(=O)(=O)c1ccc(C)cc1	13.4% (inactive)	–
Cc1cc(C(=O)Nc2cccnc2)cs1	0.7% (inactive)	–
O=S1(=O)C=CC(c2ccccc2)C1 (stereo not given)	0.2% (inactive)	–
Cc1ccc(C(=O)/C=C/c2c[nH]c3ccccc23)cc1	2.2% (inactive)	–
NC(=O)[C@@H]1CC2(CC(c3cccc(NC(=O)[C@@H]4CCC(=O)N4)c3)=NO2)CN1C(=O)Cc1ccc([N+](=O)[O-])cc1 (stereo not given in full)	-1.2% (inactive)	–
O=C1S/C(=C\c2ccccc2)C(=O)N1CC(O)Cn1c2ccccc2c2ccccc21 (stereo not given)	0.2% (inactive)	–
COc1ccc2c(CC(=O)Nc3ncc(C)s3)coc2c1	1.1% (inactive)	–
O=C1/C(=C\c2ccco2)SC(=S)N1Cc1ccccc1	66% (inactive)	-1.7
Cc1ccccc1C1=N/C(=C/c2cccs2)C(=O)O1	4.6% (inactive)	–
Cc1cc(-c2csc(NC(=O)c3ccc(=O)[nH]c3)n2)c(C)n1Cc1ccccc1	84.8% (inactive)	2.3
O=C(O)C(c1ccccc1)N1C(=O)/C(=C/c2cccs2)SC1=S (stereo not given)	14.3% (inactive)	–
O=C(O)c1ccc(/C=N/Nc2nnnn2-c2ccccc2)cc1	2.1% (inactive)	–
O=C(Cc1ccc(Cl)cc1)NCC(=O)N1CCN(c2ccccc2)CC1	0.4% (inactive)	–
C/C(CC(=O)Nc1ccc(Cl)c(C(F)(F)F)c1)=N\NC(=O)c1cccc(O)c1	4.2% (inactive)	–
CC(C)NC(=O)/C(C#N)=C/c1ccc(N(C)C)o1	82.3% (active)	64.2
CCCc1ccc(Oc2coc3cc(OCC(=O)Nc4ccccc4C)ccc3c2=O)cc1	-2.2% (inactive)	–
NC1=Nc2cccc3cccc1c23	5.1% (inactive)	–
CC1c2ccsc2CCN1S(=O)(=O)c1cccs1 (stereo not given)	-1% (inactive)	–
Oc1sc(C=Nc2ccccc2)c2ccccc12	24.4% (inactive)	–

Compound	inhibition (at 20 µM)	inhibition [1] [%]
O=C(Nc1ccc(F)cc1F)C1CCN(C(=O)c2ccc(Br)cc2)CC1	1.2% (inactive)	–
Cc1ccc(CCNC(=O)c2nnc(CS(=O)(=O)c3ccccc3)o2)cc1	-0.3% (inactive)	–
O=C(NCCCc1ccccc1)[C@@H]1Cc2ccccc2CN1	-0.5% (inactive)	–
O=C(Nc1ccn(Cc2ccccc2F)n1)c1ccc(COc2ccc(Br)cc2)cc1	-0.1% (inactive)	–
C[C@H](NC(=O)C1CCN(S(=O)(=O)c2ccccc2)CC1)C(=O)NCc1cccc(Cl)c1	-1.4% (inactive)	–
CC(=O)NCCn1c(SCC(=O)NCCC(C)C)nc2ccccc2c1=O	-1.8% (inactive)	–
CCCCc1ccc(-c2csc(/C(C#N)=C/c3ccc(C)o3)n2)cc1	0.2% (inactive)	–
CC(C)(C)C(=O)N=C1SC2CS(=O)(=O)CC2N1c1ccc2c(c1)OCO2 (stereo not given)	-0.3% (inactive)	–
Cc1ccc(C2C(C#N)=C(N)SC(N)=C2C#N)cc1	-0.7% (inactive)	–
O=C(Nc1ccc(F)cc1)c1oc2ccccc2c1NC(=O)C1CC1	-0.2% (inactive)	–
O=C(N=c1ccn(-c2nc3ccccc3nc2NS(=O)(=O)c2ccc(Cl)cc2)cc1)c1cccs1	19.3% (inactive)	–
O=C(CN1C(=O)C2CC=CCC2C1=O)NCc1cccs1 (stereo not given)	-0.4% (inactive)	–
CCOC(=O)CCSc1nc(C)cc(C(F)(F)F)c1C#N	82% (active)	50.9
CSCC[C@H](NC(=O)N1CCn2c1nc1ccccc12)C(=O)N1CCCCC1	1.5% (inactive)	–
CCCCOC(=O)Cn1c2ccc(OC)cc2c2nc3ccccc3nc21	53.3% (active)	57.8
CC1=CC2=NC(=O)/C(=C/c3coc4ccc(Cl)cc4c3=O)C(=N)N2O1	99.7% (active)	62.3
CN(C)n1cnc2ccsc2c1=O	1.1% (inactive)	–
Cc1oc2cc3oc(=O)cc(C)c3cc2c1C	1% (inactive)	–
COc1ccc(OC)c(CCNC(=O)c2ccc3c(c2)N(Cc2ccc(F)cc2)CCS3)c1	-0.6% (inactive)	–
CC1=CSC2=NC(=O)/C(=C\c3cccn3-c3ccc([N+](=O)[O-])cc3)C(=N)N12	0.3% (inactive)	–
O=C(OCC1O[C@@H](OC(=O)c2cc(O)c(O)c(O)c2)[C@@H](OC(=O)c2cc(O)c(O)c(O)c2)[C@@H](OC(=O)c2cc(O)c(O)c(O)c2)[C@@H]1OC(=O)c1cc(O)c(O)c(O)c1)c1cc(O)c(O)c(O)c1 (stereo not given in full)	56% (active)	–

Compound	inhibition (at 20 µM)	inhibition [1] [%]
CCOc1cccc(C2/C(=C(/O)c3ccc4c(c3)CC(C)O4)C(=O)C(=O)N2CCCn2ccnc2)c1 (stereo not given)	-2.5% (inactive)	–
O=C(CCl)Nc1cc(S(=O)(=O)N2CCOCC2)ccc1N1CCOCC1	1% (inactive)	–
CCS(=O)(=O)C1=NN2C(=N)/C(=C\c3ccc(SCc4ccco4)o3)C(=O)N=C2S1	72.8% (active)	–
CC(=O)c1ccc(NC(=O)CCCN2C(=O)/C(=C/C(C)=C/c3ccccc3)SC2=S)cc1	3.3% (inactive)	–
Cc1cc2c(n1-c1ccc(C(=O)O)cc1)CCCCC2	57.7% (active)	–
COc1ccc2c(CC(=O)Nc3ccc(N4CCOCC4)cc3)coc2c1	-1.8% (inactive)	–
Cc1csc(NC(=O)/C=C/c2ccc(C)o2)n1	8.7% (inactive)	–
CCOC(=O)c1c(NC(=O)CSc2ncn[nH]2)sc(C(=O)NC)c1C	-0.5% (inactive)	–
O=C(O)CCCN1C(=O)/C(=C\c2ccc(-c3nc4ccccc4s3)o2)SC1=S	69.3% (active)	–
CCN1CC=C2C(C#N)=C(N)C(C#N)(C#N)C(CCc3ccccc3)C2C1 (stereo not given)	-0.3% (inactive)	–
O=C(/C=C/c1ccco1)Nc1cccc(C(=O)Nc2ccccc2C(=O)O)c1	58.9% (inactive)	49.8
CCCCC1=CC2=CC(=O)C(C)(OC(=O)C3CCCC3)C(=O)C2=CO1 (stereo not given)	68.3% (active)	–
CCCN(CCC)S(=O)(=O)c1ccc(C(=O)OCCN2C(=O)c3cccc4c(N5CCOCC5)ccc(c34)C2=O)cc1	63.4% (active)	–
CC(C)CC(C(=O)Nc1oc(-c2ccco2)c(-c2ccco2)c1C#N)N1C(=O)c2ccccc2C1=O (stereo not given)	-0.7% (inactive)	–
CC1=NN(c2ccc(C)cc2)C(=O)/C1=C/c1ccc(-c2cc([N+](=O)[O-])ccc2O)o1	45.2% (inactive)	–
N#Cc1cc(C(=O)c2cc(F)ccc2O)cn(-c2nccs2)c1=O	151% (inactive)	–
CC(=O)N(C(C)=O)N1C(=O)c2cccc3c(N4CCOCC4)ccc(c23)C1=O	100% (active)	–
O=Cc1ccc(-c2cccc(C(=O)O)c2)o1	2.4% (inactive)	–
COc1ccccc1NC(=O)c1nn(-c2ccc(F)c(F)c2)ccc1=O	-0.5% (inactive)	–
CCOc1ccc(NC(=O)CN(C)C(=O)c2cccnc2SC)cc1OCC	0.9% (inactive)	–
Oc1ccc(Br)cc1/C=N/n1c(-c2ccccc2)n[nH]c1=S	6% (inactive)	–
